Source: PubChem BioAssay AID862 (The Scripps Research Institute Molecular Screening Center, 2007)
Hit rate of the full screen: of about 190,000 compounds, about 1,700 (0.89%) were called active. What follows is part of a selection rich in actives, with near analogues and random picks from the rest. Unmarked numbers belong to inactive results.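 How the source made its calls: active means inhibition above the mean inhibition across all screened compounds plus 3 SD (cut at about 44% in these data); inactive means the rest.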

Test: IL-6 driven STAT3 reporter inhibitors, primary screen, U3A cells, luciferase, luminescence, MLSCN library (AID 862);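 further: 0% = DMSO only wells and 100% = 100 µM nifuroxazide control wells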
Settings: IL-6 STAT3-luciferase reporter, at 5.5 µM, hits give high values, host cell line lacks STAT1
In the case of `CN(C)CCOCCOc1ccc(Cl)c2ccccc12`, the inhibition was 9.5%. `O=c1c2ccccc2nc2n1C(CSCc1ccccc1)CS2` (stereo unspecified) gave an inhibition of 18.7%. `COc1ccccc1CNC(=O)CCn1c(=O)sc2ccccc21` gave an inhibition of -0.6%. `CC(C)CNC(=O)C(=O)NCc1ccccc1` gave an inhibition of -0.6%. `Cc1ccc(-n2ncc3c(=O)[nH]cnc32)c(C)c1` gave an inhibition of 10.7%. In the case of `CCCCCc1ccc(-c2ccc(C(=O)O)cc2)nc1`, the inhibition was 52.6% (active). For `O=C(c1cn(-c2ccccc2)nc1-c1cc2ccccc2oc1=O)N1CCOCC1`, the inhibition was 11.6%. With `O=C(c1ccc(F)cc1)c1cn(Cc2ccc(F)cc2)c2cc3c(cc2c1=O)OCCO3` the inhibition was 4.1%. `Cc1nc2ccccc2cc1O` gave an inhibition of -75.4%. Compound `Cc1cc(C(=O)COc2ccccc2[N+](=O)[O-])c(C)n1-c1cccc(S(=O)(=O)N2CCOCC2)c1` has an inhibition of -4.1%. In the case of `CC(C)(C)c1ccc(Oc2ccc(N)cc2)cc1`, the inhibition was 76.2% (active). `CC(Sc1nncn1C)C(=O)Nc1cc(C(F)(F)F)ccc1N1CCOCC1` (stereo unspecified) showed an inhibition of 0.4%. In the case of `Cn1c(SCC(=O)N2CCCc3ccccc32)nc2ccccc2c1=O`, the inhibition was 62.3% (active). With `CCCc1cc(=O)[nH]c(SCC(=O)c2cc(C)n(CCC)c2C)n1` the inhibition was 10.6%. `COc1ccc2oc(-c3cccc(NC(=O)CSc4ccc(Cl)cc4)c3)nc2c1` showed an inhibition of -4.6%. `Cc1cccc(C)c1NC(=O)Nc1ccccc1-n1ccnc1` showed an inhibition of 4%. For `Cc1ccc(NC(=O)Nc2ccccc2)c(Br)c1`, the inhibition was 16.3%. With `COc1ccc(N=Cc2c(O)[nH]c3ccccc23)cc1OC` the inhibition was 40.4%. For `COc1ccc(Nc2nc(-c3ccccc3)cs2)cc1`, the inhibition was -10.2%. In the case of `CCOc1ccc(OCc2cccc(C(=O)N(CC)CC)c2)cc1`, the inhibition was 70.7% (active). Work on `OCCC1CN(Cc2ccc(Oc3ncccn3)cc2)CCN1CCc1ccccc1` (stereo unspecified) yielded an inhibition of 4.1%. `CN(C)C(CNC(=O)c1cccc(C#N)c1)c1ccco1` (stereo unspecified) showed an inhibition of 5.3%. In the case of `O=C(Nc1ccc(NC(=O)c2cccs2)cn1)c1ccco1`, the inhibition was 48.3% (active). For `Cc1ccc(O)c(-c2cc(C(=O)NCc3ccccc3)[nH]n2)c1`, the inhibition was -0.7%. `COc1ccc(OC)c(N=Cc2c(O)[nH]c3ccccc23)c1` showed an inhibition of 22.7%. For `Cc1ccccc1CN(c1ccc(C(=O)NCC2CCCO2)cc1)S(C)(=O)=O` (stereo unspecified), the inhibition was 1%.
